Measurements as given in PubChem BioAssay AID1240 (Sanford-Burnham Center for Chemical Genomics, 2008).
About 800 (1.6%) of roughly 50,000 compounds showed an effect of 50% or more. For the sample, strong results were picked, then their nearest neighbours and some compounds at random.

Each compound was assayed against Bcl-2-like protein 10 (Homo sapiens) (UniProt Q9HD36) (assay: TR3 peptide-Bcl-B binding displacers, biochemical primary FP assay, phenotype converters (AID 1240;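 also: 0% = Bcl-B with tracer peptide and DMSO and 100% = tracer peptide lacking Bcl-B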)). Settings: GST-Bcl-B / FITC-TR3 peptide fluorescence polarization; stronger effect = higher value; compound at 3.75 mg/L.
Bcl-2-like protein 10 (Homo sapiens), sequence (Q9HD36 whole entry, looked up): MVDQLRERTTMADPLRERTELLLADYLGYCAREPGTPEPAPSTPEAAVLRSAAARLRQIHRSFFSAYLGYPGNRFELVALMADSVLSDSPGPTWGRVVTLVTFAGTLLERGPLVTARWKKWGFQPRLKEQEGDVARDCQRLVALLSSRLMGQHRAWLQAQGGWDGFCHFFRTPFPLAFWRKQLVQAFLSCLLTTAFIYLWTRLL

Compound | displacement
COc1cc(/C=C2/SC(=S)N(CC(=O)N3CCOCC3)C2=O)cc(OC)c1OC | 13.2%
O=C(NC(=S)Nc1ccc(-c2nc3ccccc3o2)cc1)c1ccco1 | 11.6%
CC(=O)NC1=NC(=O)/C(=C\c2ccccc2C)S1 | -6.5%
COc1ccc(/C=C2/C=C(c3ccc(OC)c(OC)c3)OC2=O)cc1OC | 189%
Cc1ccc(OCC(=O)NN)c(Br)c1 | -6.5%
COCCOC(=O)c1ccc(NC(=O)c2ccccc2CCc2ccccc2)cc1 | 7.1%
COc1ccc(C2=C/C(=C\c3ccc(OC(C)=O)cc3)C(=O)O2)cc1 | 110%
CCCC1=NN(c2ccc([N+](=O)[O-])cc2)C(=O)/C1=C\N(C)C | -5.5%
O=C1OC(c2ccc(F)cc2)=N/C1=C\c1ccc2c(c1)OCO2 | 15.9%
C=CCOc1ccc(/C=C2/C(=O)NC(=O)N(c3ccc(C)cc3)C2=O)cc1OCC | -2.8%
O=C(O)c1ccc(-c2ccc(/C=C3/SC(=O)N(c4ccccc4)C3=O)o2)cc1 | 27.7%
O=C1NC(=O)N(c2ccccc2)C(=O)/C1=C\c1ccc(OCc2ccccc2F)cc1 | 12.9%
O=C1NN(c2ccc(Cl)cc2)C(=O)/C1=C\c1ccc(-c2ccc(Cl)c(C(=O)O)c2)o1 | 22.1%
CCc1ccc2oc(-c3ccc(C)c(NC(=O)c4cc(OC)cc(OC)c4)c3)nc2c1 | 13.4%
CCOc1ccc(C(=O)Nc2ccc(-c3nc4ccc(C)cc4s3)cc2)cc1 | 13.3%
O=C(CCN1C(=O)/C(=C\c2cccs2)SC1=S)Nc1ccc(Cl)cc1 | 77.4%
Cc1cc([N+](=O)[O-])nn1C(=O)c1nn(C)cc1Br | 0.4%
COc1ccc(OC)c(/C=C2/SC(=O)N(CNc3ccc(Br)cc3C)C2=O)c1 | 90.9%
C=CCN1C(=O)/C(=C\c2ccccc2OCc2ccc(Cl)cc2)SC1=S | 23.3%
Cc1ccccc1OCCn1cc(C=C2C(=O)NC(=S)NC2=O)c2ccccc21 | 6.1%
O=c1c(Oc2ccccc2Br)c(C(F)(F)F)oc2cc(O)ccc12 | 3%
COC(=O)C1=C(C)N(c2ccc(Cl)cc2)/C(=C\c2ccc(OCC(=O)Nc3ccccc3OC)cc2)C1=O | 10.4%
CCN(CC)CCSc1nc(O)c(C2CCCCC2)c(=O)[nH]1 | -6.4%

Compound | displacement
C=CCc1ccccc1OCCn1cc(/C=C2/SC(=S)N(CC)C2=O)c2ccccc21 | 11.6%
CCOC(=O)C1=C(C)N=c2s/c(=C\c3cc(Br)c(O)c(OC)c3)c(=O)n2C1c1ccc(OC)c(OC)c1 (configuration not stated) | -85.1%
O=C(COc1ccc(C=C2C(=O)NC(=O)NC2=O)cc1)NCCc1ccccc1 | 82.5%
Cc1cc(Br)cc2c1NC(=O)C21OCCO1 | -4.3%
CCOC(=O)c1c(NC(=O)COc2ccccc2C)sc(C(=O)Nc2ccccc2F)c1C | -0.6%
O=C(/C=C/c1ccc(-c2ccc([N+](=O)[O-])cc2)o1)c1cc2ccccc2o1 | 190%
O=C1CC(N(Cc2ccco2)C(=S)NCCc2ccccc2)C(=O)N1c1ccc(F)cc1 (configuration not stated) | 27.4%
O=c1oc(-c2ccco2)nc2cc(Cl)ccc12 | 56%
O=C(N/N=C/c1ccc([N+](=O)[O-])o1)c1ccc(Cl)c(Cl)c1 | 19%
C[N+]1=C(CC(=O)Nc2ccccc2Cl)c2ccccc2CC1(C)C | 1.4%
COc1ccc(C(=O)N2CCN(Cc3ccccc3C)CC2)cc1OC | -1%
COC(=O)c1c(C)oc2ccc(OC(=O)c3ccc(OC)c(OC)c3)cc12 | 10.8%
CCOC(=O)C1=C(O)/C(=C/c2ccc(O)c(OCC)c2)SC1=Nc1ccc([N+](=O)[O-])cc1 | -5.5%
O=c1cc(C(F)(F)C(F)(F)F)c2cc3c4c(c2o1)CCCN4CCC3 | 66.7%
CN(C)c1ccc(/C=N/Nc2cc(N3CCOCC3)ncn2)cc1 | -14.2%
Cc1cccc(N2C(=O)c3ccc(-c4ccc5c(c4)C(=O)N(c4cccc(C)c4)C5=O)cc3C2=O)c1 | 6.7%
COc1cc(C=C2C(=O)NC(=O)NC2=O)ccc1OCCOc1ccc(C)cc1 | 32.2%
CCOc1ccc(Nc2cc(=O)n(C)c(=O)n2C)cc1 | -4.6%
O=C(O)C1C2CCC(O2)C1C(=O)N1CCN(c2ccc(F)cc2)CC1 (configuration not stated) | -9.7%
C=CCN1C(=O)/C(=C\c2ccc(OCc3cccc4ccccc34)cc2)SC1=S | 87.1%
Cc1cc(C)cc(OCC(=O)N2CCN(c3ccc([N+](=O)[O-])cc3)CC2)c1 | -3.5%
CC(C)OC(=O)c1c(-c2ccc(F)cc2)csc1N | 1.3%
Cc1ccsc1/C=C(/C#N)c1nc(-c2ccc(-c3ccccc3)cc2)cs1 | 3.1%

Compound | displacement
CCOC(=O)c1c(NC(=O)c2ccc(Cl)cc2Cl)sc(C)c1C | 6.1%
C=CCN1C(=O)/C(=C\c2ccc3c(c2)OCO3)C(=O)NC1=S | 4.4%
COc1cc(C=C2C(=O)NC(=O)NC2=O)ccc1OCCSc1ccc(C)cc1 | 64.1%
CC(=O)N/C(=C\c1ccccc1)C(=O)NC(CC(C)C)C(=O)O (configuration not stated) | -2.1%
COc1ccc(CN=Cc2c(O)n(-c3ccc(OC)cc3)c(=O)[nH]c2=O)cc1 | -3.4%
COC(=O)C1=C(C)N(C)C(C)=C(C(=O)OC)C1c1ccc(Br)cc1 | -10.8%
CN(C)c1ccc(CC2(CC(=O)c3ccccc3)C(=O)c3ccccc3C2=O)cc1 | 1.8%
CC(=O)NC1=NC(=O)/C(=C\c2ccccc2F)S1 | 107%
Cc1ccc(C(=O)/C=C2\C(=O)Nc3ccccc32)cc1 | 6.7%
O=C1S/C(=C\c2ccc(Br)o2)C(=O)N1c1ccc(Cl)c(Cl)c1 | -3.9%
CCOC(=O)C1=C(O)/C(=C/c2ccc(-c3ccccc3)cc2)SC1=Nc1ccc(OC)cc1 | -6%
COc1ccc(CN2CCN(Cc3cc(Br)ccc3O)CC2)c(OC)c1 | 1.4%
COc1ccc2c(c1)C1C=CCC1C(C(=O)O)N2 (configuration not stated) | 150%
COc1ccc(-c2ccc(/C=C/c3cc(C(F)(F)F)[nH]c(=O)n3)o2)c([N+](=O)[O-])c1 | 78.8%
CN1C(=O)/C(=C\c2ccccc2OCCOc2ccc([N+](=O)[O-])cc2)SC1=S | 133%
Nc1nnc(CCC(=O)c2ccccc2)s1 | 3.5%
COC(=O)c1ccc(/C=C2\N=C(c3ccc(C(C)(C)C)cc3)OC2=O)cc1 | 11.1%
COc1ccccc1OCCCN1CCOCC1 | -1.3%
COc1ccc(NS(=O)(=O)c2cc(C)ccc2C)cc1 | 2%
O=c1[nH]c(=S)[nH]c2c1C1(CCCC1)Cc1ccccc1-2 | -4.2%
CCOc1ccc(N2COc3ccc4ccccc4c3C2)cc1 | 9.1%
